Source: PubChem (National Center for Advancing Translational Sciences (NCATS))
IDH1 R132H inh – qHTS for Inhibitors of mutant isocitrate dehydrogenase 1 (IDH1): qHTS; Isocitrate dehydrogenase [NADP] cytoplasmic (Homo sapiens), O75874; IDH1-R132H enzyme, NADPH consumption, diaphorase/resazurin fluorescence; Potency, µM (doses to about 76.6 µM), most hits filed as inhibitors; 390,000 compounds, 0.093% hits; further: nearly all actives have a fitted effect of over 65% in size
Target sequence (O75874 whole entry R132H, stated change not applied): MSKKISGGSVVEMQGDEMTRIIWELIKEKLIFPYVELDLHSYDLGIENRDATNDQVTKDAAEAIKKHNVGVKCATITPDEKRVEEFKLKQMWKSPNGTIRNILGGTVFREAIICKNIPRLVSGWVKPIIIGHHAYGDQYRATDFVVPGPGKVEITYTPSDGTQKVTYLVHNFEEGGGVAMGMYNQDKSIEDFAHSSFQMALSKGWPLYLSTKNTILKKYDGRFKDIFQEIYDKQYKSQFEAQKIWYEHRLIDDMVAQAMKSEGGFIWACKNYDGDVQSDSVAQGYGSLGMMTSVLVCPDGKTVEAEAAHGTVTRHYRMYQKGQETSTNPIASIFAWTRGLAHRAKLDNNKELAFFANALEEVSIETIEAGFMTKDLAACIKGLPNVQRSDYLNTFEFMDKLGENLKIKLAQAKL
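IDH1-R132H (0.5 ug/mL dispensed) in pH 7.5 Tris buffer was preincubated 30 min with compound, then given a substrate mix of 0.016 mM NADPH and 2 mM alpha-KG for 80 min at room temperature; remaining NADPH was read by diaphorase/resazurin fluorescence.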
ELG1 repair inh – qHTS screen for small molecules that inhibit ELG1-dependent DNA repair in human embryonic kidney (HEK293T) cells expressing luciferase-tagged ELG1; HEK293T ELG1-luciferase reporter, luminescence, 16 h; DNA damage induced by 5-fluorouridine; Potency, µM (top dose mostly 46.1 µM), hits mostly inhibitors; 330,000 compounds, 2.3% hits; AID 504467, 2011; further: nearly all actives have a fitted effect of over 55% in size
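Overnight (16 hr) co-exposure of 2,000 cells/well to 5-fluorouridine and compound at 37 °C preceded detection. Luciferase was quantified via ONE-Glo luminescence; loss of signal denotes inhibition.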
Nrf2 ARE act – qHTS of Nrf2 Activators; AREc32 ARE-luciferase reporter (MCF7-derived line), luminescence, 24 h; Potency, µM (series often up to 46.1 µM), actives largely listed as activators; 410,000 compounds, 0.31% hits; AID 624171, 2012; further: nearly all actives have a fitted effect of over 65% in size
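Each well held 1000 AREc32 cells, which were incubated with compound for 24 hr at 37 deg C after overnight attachment, and ARE reporter activity was quantified by firefly luciferase luminescence.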
Nrf2 inh – Nrf2 qHTS screen for inhibitors. A549 ARE-Fluc reporter, luciferase luminescence, 18-24 h. Potency, µM (doses to about 46 µM), most hits filed as inhibitors. 360,000 compounds, 2.1% hits; further: nearly all actives have a fitted effect of over 60% in size
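Cells were seeded and rested 2 h, then exposed to compounds for 18-24 h. CellTiter-Fluor was read first as a viability measure. BugLite was added 15 min before the final luminescent read of ARE-luciferase activity in A549 cells.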
A549 tox – Nrf2 qHTS screen for inhibitors: counterscreen for cytotoxicity | A549 ARE-Fluc cells, CellTiter-Fluor viability, 18-24 h | Potency, µM (titrated, usually from 46 µM), hits mostly inhibitors | 390,000 compounds, 0.16% hits | AID 504648, 2011
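Cytotoxicity counterscreen: CellTiter-Fluor fluorescence was measured in A549 ARE_Fluc cells after 18-24 h of compound exposure in a concentration series. The subsequent BugLite luminescent read reports ARE-luciferase activity.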
A number is an active result; - = inactive; ? = inconclusive; . = not tested or not shown; [ ] = dose if it differs, or a comment. Rows were chosen to be rich in hits. Some 3.8% of all compounds tested hit in one or more screens of this group. The call rests on the fitted dose curve; in most records, active means well fitted curve in the direction sought with a large enough effect; inconclusive means small, poorly fitted or top-dose-only effect, or another doubt; inactive means no such curve, though single readings can be large; an effect the other way counts as inactive or inconclusive.

SMILES	IDH1 R132H inh	ELG1 repair inh	Nrf2 ARE act	Nrf2 inh	A549 tox
O=C(C1CCCN(S(=O)(=O)c2cccc3nonc23)C1)N1CCN(c2ccccc2Cl)CC1 (stereo not drawn)	-	23.1µM	-	?	-
CNc1c2cccc(C)c2nc2c(C(=O)NCCN(C)C)cccc12	-	.	-	1.5µM	4.6µM
O=C1c2cccc3cccc(c23)C(=O)N1CCN1CCN(CC(O)COCc2ccc(Cl)cc2)CC1 (stereo not drawn)	-	21µM	-[9.22 µM]	-	?
Cc1ccc2nc(N(CCN(C)C)C(=O)C3CCN(S(=O)(=O)c4cccs4)CC3)sc2c1	-	.	-	.	.
COc1ccc(C2(CNC(=O)c3ccc(OC)c([N+](=O)[O-])c3)CCCCC2)cc1OC	-	15µM	-	-	-
COc1ccc(/C=C2\SC(=S)N(CCC(=O)N3CCCCC3)C2=O)cc1	-	-	-	-	-
Cn1nc(C(=O)NCc2ccccn2)c2ccccc2c1=O	-	?	-	5.8µM	-
COC(=O)c1cc(CSc2nc3ccccc3c(=O)n2C)oc1C	-	-	-	18µM	-
Clc1ccc2nc(-c3ccco3)c(Cc3ccsc3)n2c1	.	.	11µM	.	.
Cc1cccc(OCC(=O)Nc2ccc3c(c2)nc(CCN2CCN(c4ccccn4)CC2)n3C)c1	-	15µM	-	?	-
CCN(Cc1ccccc1)C(=O)c1nc(-c2cccc(F)c2)n2c1CCCCC2	-	.	-	?	-
Cc1onc(-c2ccccc2)c1-c1nnc(-c2ccccc2C(F)(F)F)o1	-	?	-	-	-
Cc1nn(-c2ccccc2)c(C)c1NC(=O)COc1ccc(Br)cc1Cl	-	23.1µM	-	?	-
CC[C@H](C)[C@H]1O[C@]2(CC[C@@H]1C)C[C@@H]1C[C@@H](CC=C(C)[C@@H](O[C@H]3C[C@H](OC)[C@@H](O[C@H]4C[C@H](OC)[C@@H](O)[C@H](C)O4)[C@H](C)O3)[C@@H](C)C=CC=C3CO[C@@H]4[C@H](O)C(C)=C[C@@H](C(=O)O1)[C@]34O)O2	-	.	-	5.8µM	23.1µM
CC(=O)c1cccc(NS(=O)(=O)c2ccc3[nH]c4c(c3c2)CCCCC4)c1	-	.	-	16.4µM	-
CCc1ccc(NC(=O)Cn2c(-c3cncs3)nc3ccccc32)cc1	-	.	-	-	-
O=C(COc1cccnc1[N+](=O)[O-])N1N=C(c2ccc(Cl)cc2)CC1c1ccco1 (stereo not drawn)	-	?	-	?	-
CC(C)(C)[C@H]1COC(=O)[C@@H](Cc2ccc(F)cc2)CC/C=C/C[C@@H](CC(=O)N[C@@H](CO)Cc2ccccc2)C(=O)N1	-	26µM	-	-	-
COc1ccccc1NC(=O)CSc1ncc2c(n1)-c1ccccc1N(Cc1ccccc1C)S2(=O)=O	-	.	-	-	-
COc1ccc(NC(=O)c2cc3ccccc3o2)cc1S(=O)(=O)N1CCCCC1	-	20.6µM	-	?	-
Cc1ccc(C)c2sc(NC(=O)C3CC3)nc12	-	-	11µM	-	-
CCc1c(C)nc2ncnn2c1N1CCC(C(=O)Nc2ccc(C)cc2)CC1	-	?	-	13µM	-[1.84 µM]
Cc1cccc(N2CCN(C(=O)COc3cccc4c3OC(C)(C)C4)CC2)c1C	-	26µM	-	-	-
CC(=O)c1c(C)[nH]c(C(=O)OCC(=O)Nc2ccc([N+](=O)[O-])cc2Cl)c1C	-	?	-	-	-
COc1ccc(C(=O)Nc2cccc(C(C)=O)c2)c(OC)c1OC	-	?	-	-	-
SMILES	IDH1 R132H inh	ELG1 repair inh	Nrf2 ARE act	Nrf2 inh	A549 tox
COc1ccc(S(=O)(=O)Nc2cccc3c2O[C@H](CN(C)Cc2ccc(Oc4ccccc4)cc2)[C@@H](C)CN([C@H](C)CO)C3=O)cc1	-	-	-	16µM	-
O=C(c1cccc(C(F)(F)F)c1)N1CCOC12CCN(c1ncc(C(F)(F)F)cc1Cl)CC2	-	.	-	25.9µM	-
Cc1cc(Br)ccc1NC(=O)c1sc2nc3n(c(=O)c2c1C)CCCC3	-	.	-	-	?
O=C(COC(=O)c1ccccc1C(=O)c1ccc(Cl)c([N+](=O)[O-])c1)NC1CCCCCC1	-	?	-	21µM	?
Clc1ccccc1CN1CCc2nc(N3CCN(c4ncccn4)CC3)ncc2C1	-	.	-	.	-
Cn1c(SCC(=O)N2CCN(c3ccccc3)CC2)nnc1-c1ccncc1	-	-	-	.	-
CC(C)(C)OC(=O)C[C@H]1C/C=C\C[C@@H](CC(=O)N(CCO)Cc2ccccc2)C(=O)N2CCC[C@@H]2COC1=O	-	?	-	-	-
O=C(Nc1ccc([N+](=O)[O-])cc1NC(=O)c1ccccc1)c1ccccc1	-	.	-	-	-
CCn1c(-c2ccc(C)cc2)nn(CC(=O)NCCc2ccccc2)c1=S	-	-	-	23µM	?
CCOc1cc(/C=N/NC(=O)c2ccncc2)ccc1OS(C)(=O)=O	-	-	-	-	-
O=C1c2cccc3cccc(c23)C(=O)N1CC1CCN(S(=O)(=O)c2ccc(F)cc2)CC1	-	20.6µM	-	-	-
Cc1cccc(N2CCN(C(=O)C3CCN(c4ncnc5c4nc4n5CCCCC4)CC3)CC2)c1C	-	?	-	20.6µM	?
O=C(c1ccc2c(c1)OCCO2)N(Cc1cccnc1)c1nc2c(F)cccc2s1	-	.	-	.	-
O=C(c1ccc(S(=O)(=O)Cc2cc(F)ccc2F)c([N+](=O)[O-])c1)N1CCCCC1	-	?	?	-	-
COC(=O)c1oc(-c2ccccc2)nc1C	-	-	13µM	-	-
CCOc1ccc(S(=O)(=O)N2Cc3ccccc3CC2C(=O)Nc2ccc(NC(C)=O)cc2)cc1 (stereo not drawn)	-	.	-	?	-
O=C(N/N=C/c1ccccc1C(=O)O)c1cccc(S(=O)(=O)N2CCOCC2)c1	-	-	-	-	-
Cc1nn(C)cc1S(=O)(=O)Nc1ccc(F)c(F)c1	-	-	-	-	-
O=C(Nc1nc2c(Cl)cccc2s1)c1ccc([N+](=O)[O-])o1	-	?	5µM	-	-
CCOC(=O)c1cc2c(=O)n3ccccc3nc2n(Cc2ccco2)c1=NC(=O)c1c(F)cccc1Cl	-	.	-	-[9.27 µM]	-
CCCCNc1c(-c2ccc(OC)c(SC3CCCCC3)c2)nc2ccc(C)cn12	-	?	-	18µM	?
Cc1cc(C)nc(NC(=NCCc2c[nH]c3ccccc23)NC(=O)c2ccco2)n1	-	11.6µM	-	?	-
COc1ccccc1NC(=O)COc1ccc(C(=O)NCc2ccccc2)cc1OC	-	26µM	-	?	-
O=S(=O)(c1ccc2c(c1)OCCO2)N1CCN(S(=O)(=O)c2cc(F)c(F)cc2F)CC1	.	.	.	-	-
